Data from PubChem BioAssay (NCATS).
Records with an inconclusive call do not appear. A call without a number means that no potency is given here. A number with no mark means an inactive call. Active and inactive are the calls of the source. Calls follow the shape of the dose curve; as a rule, active = well fitted inhibition curve with a large enough effect; inconclusive = small, poorly fitted or top-dose-only effect; inactive = no such curve, though single readings can be large or run the other way.

Biological target: Cytochrome P450 3A7 (Homo sapiens) (UniProt P24462)
Sequence (P24462 whole entry, looked up): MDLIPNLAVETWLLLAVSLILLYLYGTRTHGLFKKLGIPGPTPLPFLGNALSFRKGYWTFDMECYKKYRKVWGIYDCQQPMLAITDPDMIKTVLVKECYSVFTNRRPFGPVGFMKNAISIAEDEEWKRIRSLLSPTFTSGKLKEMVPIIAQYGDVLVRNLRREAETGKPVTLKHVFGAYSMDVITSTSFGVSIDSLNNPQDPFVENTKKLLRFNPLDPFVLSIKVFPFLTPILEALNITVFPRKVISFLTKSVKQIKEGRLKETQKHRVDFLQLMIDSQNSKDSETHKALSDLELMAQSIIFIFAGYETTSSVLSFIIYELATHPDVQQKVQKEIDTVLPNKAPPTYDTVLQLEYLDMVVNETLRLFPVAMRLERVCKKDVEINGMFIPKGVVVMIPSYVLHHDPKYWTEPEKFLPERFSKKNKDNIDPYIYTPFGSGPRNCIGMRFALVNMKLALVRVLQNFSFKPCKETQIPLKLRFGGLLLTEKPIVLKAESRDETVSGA
Experiment: Cytochrome P450 family 3 subfamily A member 7 (CYP3A7) small molecule antagonists: luciferase biochemical qHTS assay (AID 1963596); also: nearly all actives have a fitted effect of over 40% in size
Settings: P450-Glo CYP3A7 enzyme luminescence, 1 h; series mostly up to 57.4 µM
Outline: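 Luminescence from luciferin released by CYP3A7 from a proluciferin substrate, read 20 min after detection reagent. Compound and enzyme-substrate mix sat 10 min before NADPH regeneration solution; reaction ran 1 h at room temperature.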
Potency is read from the fitted curve at half-maximal effect.

SMILES	Potency	activity change, negative = inhibition
O=C1CCC(=O)N1CO	inactive	–
COc1ccc(-n2nc3c(N4CCCC(C(=O)NCc5ccc(C)cc5)C4)nnc(C)c3c2C)cc1 (stereo not given)	inactive	–
FC(F)OC(Cl)C(F)(F)F (stereo not given)	inactive	–
Cc1ccccc1NC(=O)Nc1ccc(CN2C(=O)N([C@@H](CC(C)C)C(=O)N[C@@H](CC(=O)O)c3ccccc3)C(=O)C2(C)C)cc1	inactive	–
O=C(O)CN(CC(=O)O)Cc1cc2c(-c3ccccc3C(=O)O)c3cc(CN(CC(=O)O)CC(=O)O)c(=O)cc-3oc2cc1O	inactive	–
O=C(O)C1CN(Cc2ccc(-c3nc4cc(Cc5ccccc5F)ccc4s3)c(F)c2)C1	–	-6.84% [at 11.5 µM]
OCCOCCOCCO	inactive	–
CCc1ccc(CNC(=O)C2CCCN(c3nnc(C)c4c(C)n(-c5ccccc5)nc34)C2)cc1 (stereo not given)	2.82 µM (active)	–
CCCC(=O)O	inactive	–
Nc1nccs1	inactive	–
Nc1ncnc2c1c(-c1ccc(Cl)cc1)nn2-c1cccc(-c2cnnn2Cc2cccc(-c3ccccc3)c2)c1	inactive	–
CCCCCCCCCC(=O)O	inactive	–
c1ccc2ccccc2c1	inactive	–
Cc1c(C)c2c(c(C)c1O)CC[C@@](C)(CCC[C@H](C)CCC[C@H](C)CCCC(C)C)O2	inactive	–
O=S(O)CO	inactive	–
O=C(Nc1cccc(Cl)c1)Nc1ccccc1OCc1cc(=O)n2ccccc2n1	inactive	–
CCCCC(CC)COC(=O)CC(C(=O)OCC(CC)CCCC)S(=O)(=O)O (stereo not given)	inactive	–
C=C(C)[C@H]1CC=C(C)CC1	inactive	–
COC(=O)c1ccc(C2C=C(c3ccc(Cl)cc3)Nc3nc4ccccc4n32)cc1 (stereo not given)	inactive	–
O=C(Nc1cccc(C2=NCCN2)c1)Nc1cccc(C2=NCCN2)c1	inactive	–

SMILES	Potency	activity change, negative = inhibition
OC1CCC(Nc2ncc3nc(Nc4c(F)cc(F)cc4F)n([C@H]4CCOC4)c3n2)CC1 (stereo not given in full)	inactive	–
CC(C)[C@@H]1CC[C@@H](C)C[C@H]1OC(=O)c1ccccc1O	inactive	–
CC1(C#N)CCN(c2c(C(=O)N3CCC(C(=O)C4CC4)CC3)cnc3ccc(F)cc23)CC1	inactive	–
CCOC(=O)N1c2ccc(C(F)(F)F)cc2C(N(Cc2cc(C(F)(F)F)cc(C(F)(F)F)c2)C(=O)OC)CC1CC (stereo not given)	inactive	–
CCCCCCCCCCCCCCCCNc1ccc(C(=O)O)cc1	inactive	–
O=C(OCCO)c1ccccc1O	inactive	–
COc1cc(NC(=O)c2ccccn2)ccc1Cl	inactive	–
COc1ccc(-n2c(SCC#N)nc3sc4c(c3c2=O)CCCC4)cc1	inactive	–
COC(=O)c1cc(S(C)(=O)=O)ccc1OC	inactive	–
CC(NC(=O)CCc1nc2ccccc2c(=O)[nH]1)c1ccccc1 (stereo not given)	inactive	–
CN1c2c(nc(N)[nH]c2=O)NCC1CNc1ccc(C(=O)NC(CCC(=O)O)C(=O)O)cc1 (stereo not given)	inactive	–
C=CC1=C(C(=O)O)N2C(=O)[C@@H](NC(=O)/C(=N\OCC(=O)O)c3csc(N)n3)[C@H]2SC1	inactive	–
CC(NC(=O)C(=O)Nc1c2c(nn1-c1ccccc1)CSC2)c1ccccc1 (stereo not given)	inactive	–
CCC(COC)n1nnc2c(Nc3ccc(OC)cc3C)nc(C)cc21 (stereo not given)	inactive	–
C[C@H](NCCc1ccc(O)cc1)[C@H](O)c1ccc(O)cc1	inactive	–
COC(=O)CCC(=O)CN	inactive	–
COc1ccc(CC(=O)Nc2c(C(=O)N3CCN(c4ccccc4F)CC3)oc3ccccc23)cc1OC	inactive	–
O=P(O)(O)OC(CO)CO	inactive	–
Cc1ccc(Nc2nc3nonc3nc2Nc2cccc(C(F)(F)F)c2)cc1Cl	inactive	–
CC(C)[C@H]1CC[C@H](C)C[C@H]1O	inactive	–
